This passage reports Potency results from PubChem BioAssay (NCATS).

Records with an inconclusive call do not appear. Active and inactive are the calls of the source. Calls follow the shape of the dose curve; as a rule, active = well fitted curve in the direction sought with a large enough effect; inconclusive = small, poorly fitted or top-dose-only effect, or another doubt; inactive = no such curve, though single readings can be large; an effect the other way counts as inactive or inconclusive.

A short description of assay [1]: Quantitative High-Throughput drug screen in 47 multiple myeloma cell lines against the NCATS MIPE library collection: KHM11_PLB cell viability assay (AID 1918962). Also: nearly all actives have a fitted effect of over 35% in size. Also: potency is read from the fitted curve at half-maximal effect. In a few lines:
(§1)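 Approved and investigational drugs from MIPE 4.0 were added by pin tool to 500 cells per well. After 48 hours at 37C, ATP-based CellTiter-Glo luminescence indicated remaining viability.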

Assay [2] can be described thus: Quantitative High-Throughput drug screen in 47 multiple myeloma cell lines against the NCATS MIPE library collection: JIM3_ECACC cell viability assay (AID 1918963; also: nearly all actives have a fitted effect of over 35% in size; also: potency is read from the fitted curve at half-maximal effect). The essentials:
as §1

Assay [3] in a line: Quantitative High-Throughput drug screen in 47 multiple myeloma cell lines against the NCATS MIPE library collection: INA6_PLB cell viability assay (AID 1918965; also: nearly all actives have a fitted effect of over 55% in size; also: potency is read from the fitted curve at half-maximal effect). In a few lines: (§2)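 Inhibition of cell viability is measured here. Each line was plated at 500 cells per well, treated with MIPE 4.0 drugs, kept 48 hours at 37C, then assayed for ATP content by CellTiter-Glo luminescence.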

Assay [4] is described as follows: Quantitative High-Throughput drug screen in 47 multiple myeloma cell lines against the NCATS MIPE library collection: H1112_PLB cell viability assay (AID 1918967; also: nearly all actives have a fitted effect of over 30% in size; also: potency is read from the fitted curve at half-maximal effect). The essentials: (§3)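 We plated 500 myeloma cells per well, pinned in MIPE 4.0 compounds, and incubated for 48 hours at 37C. ATP was then quantified with CellTiter-Glo, with DMSO and media-only wells defining 100% and 0%.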

Assay [5] is described as follows: Quantitative High-Throughput drug screen in 47 multiple myeloma cell lines against the NCATS MIPE library collection: KMS12BM_JCRB cell viability assay (AID 1918971). Also: nearly all actives have a fitted effect of over 35% in size. Also: potency is read from the fitted curve at half-maximal effect. In a few lines: as §3
Assay [6] in a line: Quantitative High-Throughput drug screen in 47 multiple myeloma cell lines against the NCATS MIPE library collection: KMS12PE_JCRB cell viability assay (AID 1918972). Also: nearly all actives have a fitted effect of over 30% in size. Also: potency is read from the fitted curve at half-maximal effect. The essentials: as §2
The nature of assay [7]: Quantitative High-Throughput drug screen in 47 multiple myeloma cell lines against the NCATS MIPE library collection: KMS21BM_JCRB cell viability assay (AID 1918974). Also: potency is read from the fitted curve at half-maximal effect. The settings on record: ATP luminescence, 48 h; viability: at 45.8 µM (top of the series). In a few lines:
as §3

Assay [8] in a line: Quantitative High-Throughput drug screen in 47 multiple myeloma cell lines against the NCATS MIPE library collection: KMS26_JCRB cell viability assay (AID 1918975). Also: nearly all actives have a fitted effect of over 45% in size. Also: potency is read from the fitted curve at half-maximal effect. The essentials:
as §3

Assay [9] in a line: Quantitative High-Throughput drug screen in 47 multiple myeloma cell lines against the NCATS MIPE library collection: MMM1_PLB cell viability assay (AID 1918976). Also: nearly all actives have a fitted effect of over 35% in size. Also: potency is read from the fitted curve at half-maximal effect. The essentials:
(§4)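 ATP-based luminescence (CellTiter-Glo, 5 min RT incubation) quantified surviving cells following two days' treatment with MIPE 4.0 agents at 37 °C, 5% CO2.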

Assay [10] can be described thus: Quantitative High-Throughput drug screen in 47 multiple myeloma cell lines against the NCATS MIPE library collection: NCIH929_DSMZ cell viability assay (AID 1918978). Also: nearly all actives have a fitted effect of over 35% in size. Also: potency is read from the fitted curve at half-maximal effect. The essentials:
as §4

The nature of assay [11]: Quantitative High-Throughput drug screen in 47 multiple myeloma cell lines against the NCATS MIPE library collection: MM1S_ATCC cell viability assay (AID 1918980). Also: nearly all actives have a fitted effect of over 45% in size. Also: potency is read from the fitted curve at half-maximal effect. In a few lines:
as §4

Assay [12] can be described thus: Quantitative High-Throughput drug screen in 47 multiple myeloma cell lines against the NCATS MIPE library collection: MM1R_ATCC cell viability assay (AID 1918981). Also: nearly all actives have a fitted effect of over 35% in size. Also: potency is read from the fitted curve at half-maximal effect. The essentials: as §4
Assay [13] is described as follows: Quantitative High-Throughput drug screen in 47 multiple myeloma cell lines against the NCATS MIPE library collection: JIM1_ECACC cell viability assay (AID 1918964; also: potency is read from the fitted curve at half-maximal effect). The essentials: as §3
Assay [14] is described as follows: Quantitative High-Throughput drug screen in 47 multiple myeloma cell lines against the NCATS MIPE library collection: Karpas25_ECACC cell viability assay (AID 1918968; also: nearly all actives have a fitted effect of over 35% in size; also: potency is read from the fitted curve at half-maximal effect). The essentials: as §3
The nature of assay [15]: Quantitative High-Throughput drug screen in 47 multiple myeloma cell lines against the NCATS MIPE library collection: KMS20_JCRB cell viability assay (AID 1918973). Also: nearly all actives have a fitted effect of over 45% in size. Also: potency is read from the fitted curve at half-maximal effect. The essentials:
as §3

Assay [16] is described as follows: Quantitative High-Throughput drug screen in 47 multiple myeloma cell lines against the NCATS MIPE library collection: OCIMY1_PLB cell viability assay (AID 1918979). Also: nearly all actives have a fitted effect of over 35% in size. Also: potency is read from the fitted curve at half-maximal effect. The essentials:
as §4

Assay [17] in a line: Quantitative High-Throughput drug screen in 47 multiple myeloma cell lines against the NCATS MIPE library collection: MOLP8_DSMZ cell viability assay (AID 1918977). Also: nearly all actives have a fitted effect of over 45% in size. Also: potency is read from the fitted curve at half-maximal effect. In a few lines: as §4
Assay [18] can be described thus: Quantitative High-Throughput drug screen in 47 multiple myeloma cell lines against the NCATS MIPE library collection: Karpas417_ECACC cell viability assay (AID 1918961). The settings on record: Karpas417 myeloma viability, CellTiter-Glo ATP luminescence, 48 h; viability (% of DMSO): at 45.8 µM (top of the series). In a few lines: as §2
A general note: In ATP-based viability assays light output follows the ATP content of the culture.

Assay [19] in a line: Quantitative High-Throughput drug screen in 47 multiple myeloma cell lines against the NCATS MIPE library collection: KMS27_JCRB cell viability assay (AID 1918970). Also: nearly all actives have a fitted effect of over 30% in size. In a few lines:
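CellTiter-Glo luminescence after 48 h drug exposure at 37 °C; 500 cells/well, 1536-well format, pin-tool compound addition; DMSO = 100%, media-only = 0% viability.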

Assay [20] can be described thus: Quantitative High-Throughput drug screen in 47 multiple myeloma cell lines against the NCATS MIPE library collection: JJN3_DSMZ cell viability assay (AID 1918966; also: nearly all actives have a fitted effect of over 50% in size; also: potency is read from the fitted curve at half-maximal effect). The essentials: as §3

For `O[C@@H](CNC[C@H](O)[C@H]1CCc2cc(F)ccc2O1)[C@@H]1CCc2cc(F)ccc2O1`, the Potency is 26.4 µM (active) in assay [1]; 23.5 µM (active) in assay [2]; 20.9 µM (active) in assay [3]; 29.6 µM (active) in assay [4]; 23.5 µM (active) in assay [5]; 14.8 µM (active) in [6]. Further, the Potency in assay [7] was 23.5 µM (active); in [8] it was 26.4 µM (active); in assay [9], 23.5 µM (active); in [10], 23.5 µM (active); in [11], 20.9 µM (active); in [12], 26.4 µM (active).

On to `CC(C)(C)NC(=O)[C@H]1CC[C@H]2[C@@H]3CC[C@H]4NC(=O)C=C[C@]4(C)[C@H]3CC[C@]12C`, for which the Potency is 1.18 µM (active) in [1]; 4.18 µM (active) in [2]; 0.833 µM (active) in assay [3]; 1.18 µM (active) in assay [4]; 0.662 µM (active) in assay [14]; 20.9 µM (active) in assay [6]. In addition, the Potency in [15] was 3.32 µM (active); in assay [8] it was 2.96 µM (active); in assay [10], 0.296 µM (active); in assay [11], 0.264 µM (active); in assay [12], 1.32 µM (active). In addition, the Potency result in assay [13], in [5], in assay [9] and in [16] was “inactive” throughout.

Consider `CNCC[C@H](Oc1cccc2ccccc12)c1cccs1`, for which the Potency was 5.26 µM (active) in [1]; 5.26 µM (active) in assay [2]; 7.43 µM (active) in assay [3]; 2.35 µM (active) in assay [4]; 2.96 µM (active) in [14]; 18.7 µM (active) in assay [5]. Further, the Potency was 7.43 µM (active) in assay [8]; 29.6 µM (active) in assay [9]; 18.7 µM (active) in assay [17]; 1.87 µM (active) in assay [10]; 18.7 µM (active) in assay [16]; 2.35 µM (active) in [11]. Moreover, in assay [12], the Potency is 14.8 µM (active).

With `NC(=O)c1cccnc1`, the Potency result in assay [18], in [2], in assay [4], in assay [14], in [6] and in assay [15] was “inactive” throughout. Also, the Potency entry in [17], in assay [10], in assay [16], in assay [11] and in [12] was “inactive” each time.

Turning to `Nc1ccc(S(=O)(=O)Nc2ccccn2)cc1`, the Potency result in assay [18], in assay [2], in assay [4], in [19], in [6] and in assay [7] was “inactive” in each case. Moreover, the Potency entry in assay [8], in [17], in assay [10], in assay [16] and in assay [12] was “inactive” each time.

Take `N[C@@H](C(=O)N[C@@H]1C(=O)N2C(C(=O)O)=C(Cl)CS[C@H]12)c1ccccc1`: the Potency entry in assay [1], in [2], in assay [13], in assay [20], in assay [4] and in [6] was “inactive” each time. For the same compound, the Potency entry in assay [8], in [17], in assay [10] and in [11] was “inactive” in each case.

Consider `Cn1nnc2c(C(N)=O)ncn2c1=O`, for which the Potency entry in assay [1], in assay [2], in assay [20], in assay [4], in [14] and in [19] was “inactive” in each case. Besides, the Potency result in [6], in [8], in assay [9], in assay [17], in assay [10] and in assay [16] was “inactive” each time. Besides, in assay [12], the Potency entry is “inactive”.

In the case of `CCCc1nc(C)c2c(=O)[nH]c(-c3cc(S(=O)(=O)N4CCN(CC)CC4)ccc3OCC)nn12`, the Potency was 9.35 µM (active) in assay [1]; 9.35 µM (active) in assay [2]; 4.18 µM (active) in [3]; 10.5 µM (active) in assay [4]; 5.26 µM (active) in [14]; 5.26 µM (active) in assay [5]. For the same compound, the Potency in assay [6] is 2.96 µM (active); in assay [7] it was 3.72 µM (active); in assay [8] it was 4.69 µM (active); in assay [9], 6.62 µM (active); in [17] it was 5.26 µM (active); in assay [10], 3.72 µM (active). Also, the Potency in [16] is 4.69 µM (active); in [11] it was 4.69 µM (active); in assay [12], 4.18 µM (active).

Turning to `Cc1cccc(Nc2ccncc2S(=O)(=O)NC(=O)NC(C)C)c1`, the Potency result in [1], in assay [2], in assay [13], in assay [4], in [14] and in assay [19] was “inactive” throughout. In addition, the Potency result in [6], in assay [10], in assay [16] and in [11] was “inactive” in each case. Moreover, the Potency in [20] is 20.9 µM (active); in assay [5] it was 16.6 µM (active); in assay [9], 20.9 µM (active).

On to `NC1(c2ccc(-c3nc4ccn5c(=O)[nH]nc5c4cc3-c3ccccc3)cc2)CCC1`, for which the Potency is 5.9 µM (active) in [1]; 0.662 µM (active) in assay [2]; 1.48 µM (active) in [13]; 11.8 µM (active) in assay [3]; 0.0833 µM (active) in assay [4]; 5.26 µM (active) in assay [14]. The Potency in assay [5] was 23.5 µM (active); in assay [6], 0.296 µM (active); in assay [8], 14.8 µM (active); in assay [9], 0.332 µM (active); in [17] it was 3.72 µM (active); in [10], 0.059 µM (active). Moreover, the Potency in [11] is 0.662 µM (active); in assay [12] it was 5.26 µM (active).

For the compound `NNC(=O)c1ccncc1`, the Potency result in [1], in assay [2], in assay [3], in assay [4], in [14] and in assay [19] was “inactive” in each case. The Potency entry in assay [5], in assay [6], in [15], in [8], in assay [17] and in assay [10] was “inactive” each time. Further, the Potency result in assay [16] and in [12] was “inactive” throughout.

Regarding `CCC(=O)O[C@]1(C(=O)SCF)[C@H](C)C[C@H]2[C@@H]3C[C@H](F)C4=CC(=O)C=C[C@]4(C)[C@@]3(F)[C@@H](O)C[C@@]21C`, the Potency entry in [18], in assay [2], in [5], in assay [6], in assay [8] and in [17] was “inactive” throughout. The Potency result in assay [12] is “inactive”. The Potency in assay [4] was 20.9 µM (active).
